The target of assay [1] is Muscarinic acetylcholine receptor M2 (Homo sapiens) (UniProt P08172). Description: NVS_GPCR_hM2: NovaScreen (NVS) G Protein-Coupled Receptor Assay for human Muscarinic, M2 Receptor (AID 2283273). How it is done: (§1) NVS_GPCR_hM2 is a biochemical, single-readout assay that uses extracted gene-proteins from CHO in a cell-free assay. Measurements were taken 1 hour after chemical dosing in a 96-well plate.NVS_GPCR_hM2 is one of one assay component(s) measured or calculated from the NVS_GPCR_hM2 assay. It is designed to make measurements of radioligand binding, a form of binding reporter, as detected with scintillation counting signals by Filter-based radiodetection technology.Data from the assay component NVS_GPCR_hM2 was analyzed into 1 assay endpoint. This assay endpoint, NVS_GPCR_hM2, was analyzed in the positive analysis fitting direction relative to DMSO as the negative control and baseline of activity. Using a type of binding reporter, loss-of-signal activity can be used to understand changes in the binding as they relate to the gene CHRM2. Furthermore, this assay endpoint can be referred to as a primary readout, because the performed assay has only produced 1 assay endpoint. To generalize the intended target to other relatable targets, this assay endpoint is annotated to the gpcr intended target family, where the subfamily is rhodopsin-like receptor.
Sequence of Muscarinic acetylcholine receptor M2 (Homo sapiens) (P08172 whole entry, looked up): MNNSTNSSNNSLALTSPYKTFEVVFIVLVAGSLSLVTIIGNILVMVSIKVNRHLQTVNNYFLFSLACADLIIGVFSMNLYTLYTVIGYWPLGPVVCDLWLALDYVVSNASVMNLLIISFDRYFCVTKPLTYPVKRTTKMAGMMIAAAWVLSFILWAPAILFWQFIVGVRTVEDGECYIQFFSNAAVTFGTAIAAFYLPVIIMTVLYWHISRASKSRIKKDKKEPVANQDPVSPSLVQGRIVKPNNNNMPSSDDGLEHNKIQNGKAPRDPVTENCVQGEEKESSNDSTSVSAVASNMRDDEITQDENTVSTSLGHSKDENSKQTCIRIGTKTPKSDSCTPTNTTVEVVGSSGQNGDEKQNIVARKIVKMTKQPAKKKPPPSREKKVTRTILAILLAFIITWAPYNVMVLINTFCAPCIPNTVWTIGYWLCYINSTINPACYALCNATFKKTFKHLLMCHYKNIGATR
Binding assays used specific radioligands (tritiated, iodinated) with non-radioactive competitive displacement ligands in agonist or antagonist protocols (as indicated) and various reference compounds and inhibitors to titrate specific binding to receptors and transporters. Most enzyme assays (CYPs, kinases, phosphatases, proteases, HDACs) used recombinant protein and specific substrates (fluorescence mostly, some colorimetric and radioactive) and inhibitors, followed by a biochemical separation of substrate and product. All assays for the biochemical HTS were initially run in duplicate at a single concentration (10 uM for CYP450 assays and 25 uM for all others). […] Each assay was run with positive and negative controls, and concurrent controls on every plate. […]

Assay [2] has as its target human Neurokinin, NK2 Receptor, TACR2 (gene 6865) (UniProt P21452). As to the kind of experiment: NVS_GPCR_hNK2: NovaScreen (NVS) G Protein-Coupled Receptor Assay for human Neurokinin, NK2 Receptor (AID 2283278).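 Also: actives reduce bound radioligand signal relative to DMSO baseline.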 In short, it runs like this:
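Radioligand binding on membranes from CHO cells expressing receptor, filter-based scintillation read 4 h after dosing. Initial duplicate screen at 25 uM, actives in concentration series; loss of signal versus DMSO.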

Assay [3] addresses human Neurotensin Receptor (NTS), NTSR1 (gene 4923) (UniProt P30989). Description: NVS_GPCR_hNTS: NovaScreen (NVS) G Protein-Coupled Receptor Assay for human Neurotensin Receptor (NTS) (AID 2283279). How it is done:
as §1, with “NVS_GPCR_hNTS” for “NVS_GPCR_hM2”, “plate.NVS_GPCR_hNTS” for “plate.NVS_GPCR_hM2”, “NVS_GPCR_hNTS,” for “NVS_GPCR_hM2,”, “NTSR1.” for “CHRM2.”
Binding assays used specific radioligands (tritiated, iodinated) with non-radioactive competitive displacement ligands in agonist or antagonist protocols (as indicated) and various reference compounds and inhibitors to titrate specific binding to receptors and transporters. Most enzyme assays (CYPs, kinases, phosphatases, proteases, HDACs) used recombinant protein and specific substrates (fluorescence mostly, some colorimetric and radioactive) and inhibitors, followed by a biochemical separation of substrate and product. All assays for the biochemical HTS were initially run in duplicate at a single concentration (10 uM for CYP450 assays and 25 uM for all others). Assay-chemical combinations meeting a pre-defined threshold (e.g., 30% inhibition and other criteria defined below) were then run in singleton concentration-response format with maximum concentration of 20 uM for CYPs and 50 uM for all others. Each assay was run with positive and negative controls, and concurrent controls on every plate. The follow-up (secondary) screen tested active chemical-pairs in concentration series, as well as a few additional assays not tested in the primary screen, some selected negative inactives, and several cases re-run in the concentration series for confirmatory purposes.

Assay [4] has as its target human Opioid Receptor Delta 1 (Opiate D1), OPRD1 (gene 4985) (UniProt P41143). Description: NVS_GPCR_hOpiate_D1: NovaScreen (NVS) G Protein-Coupled Receptor Assay for human Opioid Receptor Delta 1 (Opiate D1) (AID 2283280). The method, boiled down: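 Membrane preparations from CHO cells bearing the human receptor were incubated 1 h with test chemical, and bound radioligand was counted after filtration. Actives from 25 uM duplicate screening were retested in concentration-response.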

In assay [5] the target is human Muscarinic, M4 Receptor, CHRM4 (gene 1132) (UniProt P08173). Description: NVS_GPCR_hM4: NovaScreen (NVS) G Protein-Coupled Receptor Assay for human Muscarinic, M4 Receptor (AID 2283274). In short, it runs like this: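 Filter-based scintillation counting of radioligand bound to CHO-expressed human M4 preparations after 1 h; loss of signal fitted versus DMSO. Initial duplicate testing at 25 uM, concentration-response follow-up for actives.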
Sequence of human Muscarinic, M4 Receptor, CHRM4 (gene 1132) (P08173 whole entry, looked up): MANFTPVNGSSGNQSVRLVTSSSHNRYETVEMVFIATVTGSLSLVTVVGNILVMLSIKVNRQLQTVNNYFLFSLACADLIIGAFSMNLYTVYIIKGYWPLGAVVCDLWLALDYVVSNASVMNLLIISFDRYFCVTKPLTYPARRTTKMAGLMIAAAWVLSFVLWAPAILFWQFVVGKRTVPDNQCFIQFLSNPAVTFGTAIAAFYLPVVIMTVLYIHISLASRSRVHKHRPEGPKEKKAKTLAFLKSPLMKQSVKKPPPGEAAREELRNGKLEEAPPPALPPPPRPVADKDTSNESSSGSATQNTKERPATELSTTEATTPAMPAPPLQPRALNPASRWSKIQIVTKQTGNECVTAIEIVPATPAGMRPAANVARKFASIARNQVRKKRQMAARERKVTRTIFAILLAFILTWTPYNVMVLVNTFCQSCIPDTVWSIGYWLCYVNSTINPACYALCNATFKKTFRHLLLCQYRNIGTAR

Assay [6] has as its target human Neuropeptide Receptor Y1 (NPY1), NPY1R (gene 4886) (UniProt P25929). Description: NVS_GPCR_hNPY1: NovaScreen (NVS) G Protein-Coupled Receptor Assay for human Neuropeptide Receptor Y1 (NPY1) (AID 2283276). The method, boiled down:
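Displacement of specific radioligand from NPY1 receptor of SK-N-MC origin, read by filtration and scintillation after 1 h. Compounds first tested at 25 uM in duplicate, then actives in concentration series; signal loss relative to DMSO.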

Assay [7] deals with human Leukotriene B4 Receptor 1 (LTB4-BLT1), LTB4R (gene 1241) (UniProt Q15722). Description: NVS_GPCR_hLTB4_BLT1: NovaScreen (NVS) G Protein-Coupled Receptor Assay for human Leukotriene B4 Receptor 1 (LTB4-BLT1) (AID 2283271). The method, boiled down:
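Cell-free human neutrophil receptor preparation, 1 h exposure, radioligand binding read by filter scintillation counting. Single 25 uM duplicate screen, then concentration series topping at 50 uM; binding loss scored against DMSO baseline.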

The target in assay [8] is Muscarinic acetylcholine receptor M3 (Homo sapiens) (UniProt P20309). Description: NVS_GPCR_hM3: NovaScreen (NVS) G Protein-Coupled Receptor Assay for human Muscarinic, M3 Receptor (AID 2283272). The method, then:
as §1, with “NVS_GPCR_hM3” for “NVS_GPCR_hM2”, “plate.NVS_GPCR_hM3” for “plate.NVS_GPCR_hM2”, “NVS_GPCR_hM3,” for “NVS_GPCR_hM2,”, “Using a type of binding reporter, loss-of-signal activity can be used to understand changes in the binding as they relate to the gene CHRM2.” left out, “To generalize the intended target to other relatable targets, this assay endpoint is annotated to the gpcr intended target family, where the subfamily is rhodopsin-like receptor.” left out
Binding assays used specific radioligands (tritiated, iodinated) with non-radioactive competitive displacement ligands in agonist or antagonist protocols (as indicated) and various reference compounds and inhibitors to titrate specific binding to receptors and transporters. Most enzyme assays (CYPs, kinases, phosphatases, proteases, HDACs) used recombinant protein and specific substrates (fluorescence mostly, some colorimetric and radioactive) and inhibitors, followed by a biochemical separation of substrate and product. […]

Assay [9] concerns the target human Purinergic Receptor P2Y, P2RY1 (gene 5028) (UniProt P47900). As to the kind of experiment: NVS_GPCR_hPY2: NovaScreen (NVS) G Protein-Coupled Receptor Assay for human Purinergic Receptor P2Y (AID 2283281). The method, boiled down: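 Filtration scintillation readout of radioligand displacement on U937 extract, measured 1 h post-dosing. Single 25 uM duplicate screen, then singleton concentration series to 50 uM for chemicals passing threshold; DMSO as baseline.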

Assay [10] concerns the target Neuropeptide Y receptor type 2 (Homo sapiens) (UniProt P49146). As to the kind of experiment: NVS_GPCR_hNPY2: NovaScreen (NVS) G Protein-Coupled Receptor Assay for human Neuropeptide Receptor Y2 (NPY2) (AID 2283277). In short, it runs like this:
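Chemicals were first tested in duplicate at 25 uM, then actives in singleton concentration series to 50 uM. Tracer binding to SK-N-MC-derived protein measured cell-free after 1 h via filter scintillation; signal loss relative to DMSO.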

Several values for one entry are separate records, joined by “and”; a condition that tells them apart may be missing. Equal values may be shown once. Results filed as inconclusive are left out. Where a structure was tested more than once in an assay, its records may differ in their call. Activity calls are given as the source filed them. The calls were made as follows: active = hit-call score of the fitted dose curve at least 0.9, where 1 is the maximum; inconclusive = response in the unintended direction; inactive = score below 0.9.

Sequence of human Leukotriene B4 Receptor 1 (LTB4-BLT1), LTB4R (gene 1241) (Q15722 whole entry, looked up): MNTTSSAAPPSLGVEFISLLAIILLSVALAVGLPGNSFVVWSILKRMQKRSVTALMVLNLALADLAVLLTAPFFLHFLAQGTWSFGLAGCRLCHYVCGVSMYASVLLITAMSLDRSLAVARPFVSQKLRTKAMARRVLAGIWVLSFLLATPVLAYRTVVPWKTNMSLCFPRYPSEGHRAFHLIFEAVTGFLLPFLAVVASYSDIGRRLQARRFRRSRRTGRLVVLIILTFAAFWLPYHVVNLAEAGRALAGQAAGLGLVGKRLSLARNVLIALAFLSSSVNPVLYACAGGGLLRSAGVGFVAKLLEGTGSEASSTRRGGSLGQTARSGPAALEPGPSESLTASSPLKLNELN
Sequence of human Neurotensin Receptor (NTS), NTSR1 (gene 4923) (P30989 whole entry, looked up): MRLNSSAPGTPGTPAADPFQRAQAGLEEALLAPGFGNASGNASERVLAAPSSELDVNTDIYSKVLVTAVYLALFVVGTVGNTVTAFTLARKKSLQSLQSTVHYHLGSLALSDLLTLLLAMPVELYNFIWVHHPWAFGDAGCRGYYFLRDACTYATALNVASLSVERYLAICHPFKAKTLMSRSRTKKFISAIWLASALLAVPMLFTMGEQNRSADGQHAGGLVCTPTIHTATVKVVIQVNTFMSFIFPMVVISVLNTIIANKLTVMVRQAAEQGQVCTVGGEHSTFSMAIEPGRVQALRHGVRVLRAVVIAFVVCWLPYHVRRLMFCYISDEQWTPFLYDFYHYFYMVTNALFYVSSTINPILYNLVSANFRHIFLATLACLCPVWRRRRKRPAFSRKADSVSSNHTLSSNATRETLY
Sequence of Neuropeptide Y receptor type 2 (Homo sapiens) (P49146 whole entry, looked up): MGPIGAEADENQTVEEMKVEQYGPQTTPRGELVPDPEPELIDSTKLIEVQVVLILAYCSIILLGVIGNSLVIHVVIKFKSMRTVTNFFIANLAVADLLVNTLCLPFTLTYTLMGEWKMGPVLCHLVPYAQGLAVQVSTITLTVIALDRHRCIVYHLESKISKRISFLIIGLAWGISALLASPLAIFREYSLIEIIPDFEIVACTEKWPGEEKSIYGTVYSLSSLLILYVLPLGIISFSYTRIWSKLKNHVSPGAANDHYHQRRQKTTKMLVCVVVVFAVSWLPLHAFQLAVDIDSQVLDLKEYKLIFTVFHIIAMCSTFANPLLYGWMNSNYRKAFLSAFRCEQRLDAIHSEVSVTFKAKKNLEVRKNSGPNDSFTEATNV
Sequence of human Neurokinin, NK2 Receptor, TACR2 (gene 6865) (P21452 whole entry, looked up): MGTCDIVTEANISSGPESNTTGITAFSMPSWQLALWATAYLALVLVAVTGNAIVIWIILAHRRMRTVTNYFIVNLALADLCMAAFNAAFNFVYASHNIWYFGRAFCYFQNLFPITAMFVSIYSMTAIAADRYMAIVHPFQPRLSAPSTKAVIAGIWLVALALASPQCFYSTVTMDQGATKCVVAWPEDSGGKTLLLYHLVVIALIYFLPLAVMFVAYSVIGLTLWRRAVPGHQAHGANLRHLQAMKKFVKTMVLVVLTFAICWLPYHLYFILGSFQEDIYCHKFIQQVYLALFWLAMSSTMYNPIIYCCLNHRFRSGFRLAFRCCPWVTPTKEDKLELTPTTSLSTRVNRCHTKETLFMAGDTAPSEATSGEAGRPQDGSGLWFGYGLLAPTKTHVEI
Sequence of human Neuropeptide Receptor Y1 (NPY1), NPY1R (gene 4886) (P25929 whole entry, looked up): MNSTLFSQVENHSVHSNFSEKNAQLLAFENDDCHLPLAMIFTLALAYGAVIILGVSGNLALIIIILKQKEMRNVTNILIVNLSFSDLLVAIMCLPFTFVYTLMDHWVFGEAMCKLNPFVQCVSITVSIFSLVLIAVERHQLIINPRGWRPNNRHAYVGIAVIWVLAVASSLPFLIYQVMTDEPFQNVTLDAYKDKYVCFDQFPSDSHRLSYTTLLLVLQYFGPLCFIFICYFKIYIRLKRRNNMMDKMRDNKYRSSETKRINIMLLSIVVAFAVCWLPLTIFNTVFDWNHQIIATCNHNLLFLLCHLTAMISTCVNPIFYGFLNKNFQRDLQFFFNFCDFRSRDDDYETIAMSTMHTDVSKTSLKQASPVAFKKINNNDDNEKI
Sequence of human Opioid Receptor Delta 1 (Opiate D1), OPRD1 (gene 4985) (P41143 whole entry, looked up): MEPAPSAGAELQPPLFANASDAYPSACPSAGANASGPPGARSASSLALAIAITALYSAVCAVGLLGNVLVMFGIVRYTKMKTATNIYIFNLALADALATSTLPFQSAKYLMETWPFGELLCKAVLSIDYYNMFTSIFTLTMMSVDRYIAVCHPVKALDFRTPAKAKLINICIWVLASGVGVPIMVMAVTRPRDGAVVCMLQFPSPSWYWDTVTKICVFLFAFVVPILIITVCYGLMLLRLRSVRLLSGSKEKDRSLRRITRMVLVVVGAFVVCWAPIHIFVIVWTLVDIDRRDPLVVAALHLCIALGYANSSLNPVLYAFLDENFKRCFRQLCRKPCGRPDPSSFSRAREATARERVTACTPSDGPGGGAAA
Sequence of Muscarinic acetylcholine receptor M3 (Homo sapiens) (P20309 whole entry, looked up): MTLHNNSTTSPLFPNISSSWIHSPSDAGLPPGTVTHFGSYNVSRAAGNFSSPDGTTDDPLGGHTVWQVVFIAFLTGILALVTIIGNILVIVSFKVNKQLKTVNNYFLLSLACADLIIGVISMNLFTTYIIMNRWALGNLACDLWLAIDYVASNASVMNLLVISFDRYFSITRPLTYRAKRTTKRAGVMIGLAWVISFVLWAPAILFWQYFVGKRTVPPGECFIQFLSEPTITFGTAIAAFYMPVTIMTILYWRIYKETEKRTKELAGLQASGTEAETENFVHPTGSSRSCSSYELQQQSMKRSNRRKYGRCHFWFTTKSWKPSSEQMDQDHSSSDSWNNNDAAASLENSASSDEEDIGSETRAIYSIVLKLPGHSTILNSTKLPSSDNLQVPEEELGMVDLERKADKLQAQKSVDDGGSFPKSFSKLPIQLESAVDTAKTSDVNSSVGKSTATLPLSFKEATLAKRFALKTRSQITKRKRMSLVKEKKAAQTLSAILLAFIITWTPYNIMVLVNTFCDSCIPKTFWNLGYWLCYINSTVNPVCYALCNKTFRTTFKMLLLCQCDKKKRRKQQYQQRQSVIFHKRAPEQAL
Sequence of human Purinergic Receptor P2Y, P2RY1 (gene 5028) (P47900 whole entry, looked up): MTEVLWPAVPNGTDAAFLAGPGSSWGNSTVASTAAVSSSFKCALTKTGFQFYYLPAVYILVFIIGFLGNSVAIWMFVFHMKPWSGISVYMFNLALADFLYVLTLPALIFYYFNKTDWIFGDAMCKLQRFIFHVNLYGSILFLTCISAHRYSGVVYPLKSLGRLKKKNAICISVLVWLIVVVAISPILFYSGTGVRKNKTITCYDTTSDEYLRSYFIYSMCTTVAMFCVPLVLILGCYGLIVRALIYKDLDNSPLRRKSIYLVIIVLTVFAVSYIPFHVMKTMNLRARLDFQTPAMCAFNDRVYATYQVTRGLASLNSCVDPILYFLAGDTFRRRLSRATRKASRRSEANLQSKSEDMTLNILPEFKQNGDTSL

`COP(=S)(OC)Oc1nc(Cl)c(Cl)cc1Cl`: the result in [1] was inactive.

`Cc1ccc(-c2c(Cl)nc(C#N)n2S(=O)(=O)N(C)C)cc1`: in [2], the compound was called inactive.

Take `C#CCOS(=O)OC1CCCCC1Oc1ccc(C(C)(C)C)cc1` (centres undefined): in assay [3], the outcome was inactive.

With `CCOP(=S)(OCC)SCn1c(=O)oc2cc(Cl)ccc21`, the compound was called inactive in assay [4].

The term AC50 denotes the midpoint of the concentration-response curve, whichever way the signal moves. Regarding `CN(C)C(=S)SSC(=S)N(C)C`, in assay [5], the call was inactive. The half-maximal activity concentration (AC50) in assay [6] was 14.7 µM (active).

Turning to `COc1ccc(C(c2ccc(OC)cc2)C(Cl)(Cl)Cl)cc1`, the result in assay [7], in [8], in assay [1], in assay [5], in assay [2] and in assay [4] was inactive.

Turning to `CS/C(C)=N/OC(=O)N(C)SN(C)C(=O)O/N=C(\C)SC`, in assay [6], the AC50 was 25 µM (active).

Take `CC1COC(Cn2cncn2)(c2ccc(Oc3ccc(Cl)cc3)cc2Cl)O1` (centres undefined): in assay [7], the outcome was inactive.

With `OC(c1ccc(Cl)cc1)(c1cncnc1)c1ccccc1Cl` (centres undefined), the result in assay [7] was inactive. In addition, the AC50 in assay [4] is 12.5 µM (active).

Turning to `CNC(=S)S`, the outcome in assay [1], in assay [6], in [3] and in assay [9] was inactive.

On to `COC(=O)C=C(C)OP(=O)(OC)OC`, for which the call in assay [5] was inactive.

With `COc1nc(C)nc(NC(=O)NS(=O)(=O)c2ccccc2CCC(F)(F)F)n1`, the call in assay [10] was inactive.

Take `CCCCNC(=O)OCC#CI`: in assay [6], the half-maximal activity concentration (AC50) was 15.9 µM (active) and 14.4 µM (active). In assay [4], the AC50 is 13.3 µM (active) and the compound was classed as inactive.

Consider `CCCC1COC(Cn2cncn2)(c2ccc(Cl)cc2Cl)O1` (centres undefined), for which the AC50 is 4.96 µM (active) in [8] and 2.09 µM (active) in [4]. The call in [5] was inactive.

Turning to `CO/C=C(/C(=O)OC)c1ccccc1Oc1cc(Oc2ccccc2C#N)ncn1`, the concentration at half-maximal activity (AC50) was 14.6 µM (active) in assay [7] and 7.95 µM (active) in assay [4]. Also, in assay [4], the compound was called inactive.

Take `COC(=O)C(C)Oc1ccc(Oc2ccc(Cl)cc2Cl)cc1` (centres undefined): the result in [3] was inactive.

Regarding `COc1nc(C)nc(NC(=O)NS(=O)(=O)c2ccccc2Cl)n1`, the call in assay [3] was inactive.

Consider `CCOC(=O)C(Cl)Cc1cc(-n2nc(C)n(C(F)F)c2=O)c(F)cc1Cl` (centres undefined), for which the result in assay [2] was inactive.

The values are drawn from PubChem BioAssay (EPA / NIEHS).
